Screens: PubChem BioAssay, The Scripps Research Institute Molecular Screening Center
MITF inh: human MITF inhibition, primary screen. O75030. AlphaScreen MITF homodimerization, bead proximity signal. inhibition, % at 2.6 µM. 650,000 compounds, 0.91% hits. AID 1259374; in the data active = inhibition above about 50%;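 also: 0% = vehicle wells with protein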
FBW7 act: activators of human E3 ligase FBW7; Q969H0; AlphaScreen FBW7–phospho-cyclin E peptide binding, activator screen; normalized activity (activation), % at 26.1 µM; 650,000 compounds, 0.13% hits; in the data active = normalized activity above about 1.9%;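 also: purified mutant Fbw7 with reduced substrate affinity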
Target sequence (Q969H0 whole entry, looked up): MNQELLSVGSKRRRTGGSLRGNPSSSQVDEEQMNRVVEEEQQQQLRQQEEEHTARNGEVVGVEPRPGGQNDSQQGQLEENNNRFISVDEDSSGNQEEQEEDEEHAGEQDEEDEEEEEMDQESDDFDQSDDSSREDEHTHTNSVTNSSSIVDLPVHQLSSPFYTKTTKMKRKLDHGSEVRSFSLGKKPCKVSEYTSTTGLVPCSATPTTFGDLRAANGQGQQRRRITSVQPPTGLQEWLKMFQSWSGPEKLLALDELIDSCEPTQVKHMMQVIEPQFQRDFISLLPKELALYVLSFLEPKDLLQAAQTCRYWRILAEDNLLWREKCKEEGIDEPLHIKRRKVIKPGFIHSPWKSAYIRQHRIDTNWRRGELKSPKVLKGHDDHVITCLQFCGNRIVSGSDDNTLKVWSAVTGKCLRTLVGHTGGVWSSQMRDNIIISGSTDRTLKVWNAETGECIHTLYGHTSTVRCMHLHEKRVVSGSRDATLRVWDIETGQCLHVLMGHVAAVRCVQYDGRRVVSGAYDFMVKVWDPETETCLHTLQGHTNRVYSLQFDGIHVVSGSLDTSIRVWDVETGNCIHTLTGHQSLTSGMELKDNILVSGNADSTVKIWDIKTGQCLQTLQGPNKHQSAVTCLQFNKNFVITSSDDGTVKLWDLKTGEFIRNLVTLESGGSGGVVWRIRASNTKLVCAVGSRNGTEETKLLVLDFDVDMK
GPR151 activ: activators of human GPR151; PathHunter beta-arrestin GPR151 cells, luminescence; Q8TDV0; activation, % at 11.2 µM; 650,000 compounds, 1% hits; AID 1508602; in the data active = activation above about 4.9%;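 also: 0% = median of compound wells and 100% = cells with positive control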
TEAD-YAP block: TEAD-YAP interaction inhibition; HEK-TIYL cells, TEAD-Gal4/YAP UAS-luciferase luminescence; inhibition, % at 9.12 µM; 640,000 compounds, 1.4% hits; in the data active = inhibition above about 32%;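 also: 0% = median of test compound wells and 100% = reference inhibitor wells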
Active calls of the source: *; ! = not confirmed by another sample. Sampled rows, rich in hits. Any-hit rate of the full collection: about 3.5%.

SMILES | MITF inh | FBW7 act | GPR151 activ | TEAD-YAP block
COc1cc(CN2CCN(Cc3cccc(C)c3)CC2)cc(OC)c1OC | 42 | -1 | 0 | -4
CCOC(=O)C1C(=O)C=C(c2cccc(OC)c2)CC1c1ccccc1C (centres undefined) | -4 | 0 | 1 | 9
COC(=O)c1ccc(/C=N/NC(=O)c2ccoc2C)cc1 | -7 | 0 | -9 | 35*
CCCC(=O)Nc1ccc(Cl)c(C(F)(F)F)c1 | 10 | 0 | 2 | 14
CCCCOc1ccc(OCCNC(=O)C(CCSC)NC(=O)c2ccccc2)cc1 (centres undefined) | 11 | 0 | 0 | 21
O=C1NC(CC(=O)N2CCCC2c2nc3ccccc3[nH]2)c2ccccc21 (centres undefined) | 6 | 0 | -1 | -6
CN1CCc2c1nc1ccccc1c2NC(=O)C12CC3CC(CC(C3)C1)C2 | 12 | 0 | 1 | 2
CN(C)S(=O)(=O)c1ccc(/C(O)=C2/C(=O)C(=O)N(CCN3CCCCC3)C2c2ccc(F)cc2)cc1 (centres undefined) | 9 | 0 | -1 | 4
O=C1c2ccccc2C(=O)N1CCOc1ccccc1F | -1 | 0 | -3 | -69
CCc1ccccc1NC(=O)CCC(=O)OCC(=O)c1ccc(C)cc1 | 11 | 0 | -2 | 1
CN1CCN(c2ccc([N+](=O)[O-])cc2C(=O)c2ccc(Br)cc2)CC1 | 9 | 0 | 0 | 52*
COc1ccccc1NC(=S)NCC(C)C | -2 | 0 | 1 | -4
O=C(CCn1c(=S)[nH]c2cc3c(cc2c1=O)OCO3)NCc1cccc(Cl)c1 | 5 | 0 | -1 | -1
CCOC(=O)c1c(C)[nH]c(C(=O)C(C)Nc2ccccc2OCC)c1C (centres undefined) | 5 | 0 | 0 | -3
Nc1nc(Nc2ccc(N3CCOCC3)cc2)cc(Nc2ccncn2)n1 | -3 | 0 | -1 | 4
CC(=O)Nc1nc2c(C)cc(N)cc2s1 | 6 | 30* | 0 | -40
O=C1CCCCN1CC(=O)N1CCc2c([nH]c3ccccc23)C1C1CCCCC1 (centres undefined) | 0 | 0 | -2 | 7
O=C1C(C=Nc2ccccc2O)=C(O)c2ccccc21 | 1 | 0 | -8 | 49*
O=C(COC(=O)c1ccc(Br)o1)NCc1ccccc1 | 3 | 0 | -1 | 5
CCOC(=O)c1ccc(-n2sc3c(c2=S)-c2cc(C)ccc2NC3(C)C)cc1 | 76* | 0 | -1 | 10
Cc1nc(-c2ccc(NC(=O)c3ccccc3)cc2)cs1 | -7 | 0 | -10 | 51*
COC(=O)c1cc(-c2ccc(OC)cc2)no1 | -3 | 1.9* | 3 | -5
CCN(CC)c1ccc2c(c1)OC(N)=C(C#N)C2c1ccccc1 (centres undefined) | 2 | 3.4* | 1 | 17
CC(=O)Nc1ccc(Nc2nc(Nc3cccc(N(C)C)c3)nc3c2ncn3-c2ccsc2)cc1 | 14 | 0 | -2 | 5
O=C(CN1C(=O)/C(=C\c2cccc(Cl)c2)Sc2ccccc21)NCc1cccnc1 | 6 | 0 | 0 | -7
SMILES | MITF inh | FBW7 act | GPR151 activ | TEAD-YAP block
COc1cccc(CN2CCC(CNc3cc(F)c(-c4cn[nH]c4)cc3OCCN(C)C)C2)c1 (centres undefined) | 6 | -1 | -1 | -19
CCOC(=O)C1=C(C)Nc2ncnn2C1c1cc(Br)c(OC)c(OC)c1 (centres undefined) | -4 | 0 | -2 | 50*
OCC1CCCN1c1nc(NCc2cccnc2)c2ncn(-c3ccsc3)c2n1 (centres undefined) | -6 | 0 | 0 | 54*
O=C(O)/C=C\C(=O)Nc1ccc2cn[nH]c2c1 | -5 | -1 | 0 | 47*
O=C(CSc1nc2[nH]ncc2c(=O)n1-c1ccc(Br)cc1)Nc1ccc2c(c1)OCCO2 | 1 | 0 | -2 | 42*
OCc1cccc(-c2cnn3c(NCc4ccccn4)ccnc23)c1 | 23 | -1 | 0 | 77*
Cc1ccc(C)c(CN2CCC(O)CC2)c1 | 20 | 0 | 0 | 4
N.N.N.N.N.N.N.N.N.N.N.N.N.N.O.O.[Cl-].[Cl-].[Cl-].[Cl-].[Cl-].[Cl-].[Ru+2].[Ru+2].[Ru+2] | 47 | 1 | 0 | 41*
NC(=O)c1cnc(-c2ccc(N3CCOCC3)nc2)s1 | 6 | 0 | -8 | 63*
O=C(N/N=C/c1cc(Br)ccc1O)c1ccc(F)cc1 | 12 | 0 | 1 | 76*
O=C(Nc1cccc([N+](=O)[O-])c1)c1cc2ccccc2cc1O | -1 | 0 | -1 | 34*
CCc1ccc(C2NC(=O)NC(C)=C2C(=O)OCc2ccc3c(c2)OCO3)cc1 (centres undefined) | -3 | 0 | -1 | 55*
COc1cc(Br)cc(/C=N/NC(=O)c2ccccc2)c1O | 9 | 0 | -1 | 71*
CCOC(=O)c1cccc(NC(=O)/C=C/c2ccccc2[N+](=O)[O-])c1 | 6 | 0 | 1 | 33*
Cc1cc(C)n(C(=C(/C(Cl)=C(/Cl)Br)[N+](=O)[O-])n2nc(C)cc2C)n1 | 14 | 0 | 0 | 42*
O=C(NCc1ccco1)C1CCNCC1 | -7 | 0 | -1 | 9
CCN(CCN(C)C)Cc1ccc(F)c(Br)c1 | 27 | 0 | -1 | 8
COCCn1c(=O)n(CC(=O)N2CCCCC2)c2cccnc21 | -2 | 0 | -2 | -6
FC(F)(F)c1ccc(Cn2cnc3c(Nc4ccc(N5CCOCC5)cc4)nc(-c4ccc(N5CCOCC5)nc4)nc32)cc1 | 18 | 0 | -2 | 5
N#Cc1ccccc1NC(=O)C(=O)Nc1ccccc1C#N | -6 | 0 | -1 | -14
N#CC1=C(SCC(=O)Nc2ccccc2)NC(=O)CC1c1ccccc1 (centres undefined) | -14 | 0 | -1 | 32*
COc1ccc(OC)c(CN2CCN(Cc3ccc(OC)cc3OC)CC2)c1 | 30 | -1 | 0 | -3
CCN1CCN(c2nc3ccc(OC(=O)COc4ccccc4)cc3s2)CC1 | 11 | 0 | -2 | -34
COc1ccc2occ(C(=O)c3oc4ccccc4c3N)c2c1 | -2 | 0 | -5 | 32*
CCOc1cccc2c1OC1(C)C(C(=O)Nc3ccc(OC)cc3)C2NC(=S)N1c1ccc(C)cc1 (centres undefined) | 12 | 0 | 1 | 8
SMILES | MITF inh | FBW7 act | GPR151 activ | TEAD-YAP block
COC(=O)C1=CN(C)C=C(C(=O)OC)C1c1cccc(OCc2ccccc2)c1 | -21 | 2 | 0 | -16
COC(=O)C/C=N/N=C1/NC(=O)/C(=C/C(=O)O)S1 | 57* | 0 | 1 | 9
CN(C)C(CNC(=O)NCc1ccc(F)cc1)c1ccccc1Cl (centres undefined) | 5 | 0 | -2 | -6
CC(=O)N1CC(C)Sc2cc(S(=O)(=O)N3CCCCC3)ccc21 (centres undefined) | 5 | 0 | 2 | 5
C=CCn1c(Cc2ccc(OC)c(Cl)c2)n[nH]c1=S | 3 | 0 | 0 | 7
COc1ccc(OCCCNCCO)cc1 | 3 | 0 | -1 | 41*
Fc1ccc(Nc2ccn3ncc(-c4cccs4)c3n2)cc1Cl | 16 | 0 | 3 | 5
O=c1c2sc(=S)n(Cc3ccco3)c2nc(SCc2ccc(F)cc2Cl)n1-c1ccc(F)cc1 | 3 | 0 | -1 | -5
COc1ccc(CNC(=O)CCCCCn2c(=O)[nH]c3ccsc3c2=O)cc1 | 11 | 0 | -1 | 1
COc1cc(C(=O)Nc2sc3c(c2C#N)CCN(C(C)=O)C3)cc(OC)c1OC | 6 | 0 | -1 | 29
